In all, about 310,000 compounds went through this assay and about 3,600 (1.2%) were called active.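 The calls were made as follows: active = ratio plate-corrected score three or more library SD toward inhibition, starting fluorescence score within five deviations; inactive = the rest.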 The entries come from a sample that favours actives as a whole.

In this experiment the target is Anoctamin-1 (Mus musculus) (UniProt Q8BHY3). The experiment is described as follows: TMEM16A chloride channel inhibitors, primary screen, cell-based, HTS (AID 588511).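 As to normalized B-score (activity score, 25-100; higher = stronger inhibition): score derived from kinetic fluorescence span divided by baseline fluorescence per well.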 Conditions: HEK293 TMEM16A/YFP iodide influx fluorescence, ionomycin; at 10 µM.
Sequence of Anoctamin-1 (Mus musculus) (Q8BHY3 whole entry, looked up): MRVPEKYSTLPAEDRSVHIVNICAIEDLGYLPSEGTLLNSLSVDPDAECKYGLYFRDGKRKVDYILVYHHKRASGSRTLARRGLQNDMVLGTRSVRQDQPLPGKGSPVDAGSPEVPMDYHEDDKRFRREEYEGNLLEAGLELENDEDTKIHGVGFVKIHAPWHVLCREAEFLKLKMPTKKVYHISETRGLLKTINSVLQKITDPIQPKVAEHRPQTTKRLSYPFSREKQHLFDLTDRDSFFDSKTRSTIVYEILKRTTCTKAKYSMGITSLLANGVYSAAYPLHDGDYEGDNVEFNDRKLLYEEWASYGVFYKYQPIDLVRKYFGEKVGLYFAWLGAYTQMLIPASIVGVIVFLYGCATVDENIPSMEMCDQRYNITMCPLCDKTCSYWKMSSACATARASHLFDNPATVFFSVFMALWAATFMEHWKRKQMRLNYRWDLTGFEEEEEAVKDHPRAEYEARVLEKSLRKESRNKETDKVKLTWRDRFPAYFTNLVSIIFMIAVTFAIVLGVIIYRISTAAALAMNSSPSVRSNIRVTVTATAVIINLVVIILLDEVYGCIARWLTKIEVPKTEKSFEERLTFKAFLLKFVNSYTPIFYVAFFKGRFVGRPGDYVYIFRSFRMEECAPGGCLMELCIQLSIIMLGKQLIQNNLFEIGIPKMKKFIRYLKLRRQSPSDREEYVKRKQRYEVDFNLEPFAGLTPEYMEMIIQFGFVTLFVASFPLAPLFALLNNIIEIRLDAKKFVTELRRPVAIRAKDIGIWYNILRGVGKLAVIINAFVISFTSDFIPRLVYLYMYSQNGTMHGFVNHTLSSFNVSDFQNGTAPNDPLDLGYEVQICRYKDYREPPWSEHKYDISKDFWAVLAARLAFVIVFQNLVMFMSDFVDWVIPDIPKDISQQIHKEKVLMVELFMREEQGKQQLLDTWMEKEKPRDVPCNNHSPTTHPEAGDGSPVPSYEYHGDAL
Regarding `O=C(COC(=O)c1ncc(Cl)c(Cl)c1Cl)NNC(=O)c1ccccc1`, the normalized B-score (activity score, 25-100; higher = stronger inhibition) result was “inactive”.

In the case of `CCSc1nsc(NC(=O)Nc2cccc(C(C)=O)c2)n1`, the normalized B-score (activity score, 25-100; higher = stronger inhibition) result was “inactive”.

Turning to `S=C(Nc1ccc(Br)cc1Cl)NC1CCN(Cc2ccccc2)CC1`, the normalized B-score (activity score, 25-100; higher = stronger inhibition) entry is “inactive”.

Take `CN(c1cccc(NC(=O)c2ccc(CN3CCc4ccccc4C3)cc2)c1)S(C)(=O)=O`: the normalized B-score (activity score, 25-100; higher = stronger inhibition) is 25 (active).

For the molecule `O=C(Nc1nc2c(F)cc(F)cc2s1)C1COc2ccccc2O1` (centres undefined), the normalized B-score (activity score, 25-100; higher = stronger inhibition) result was “inactive”.

For the molecule `COc1ccc(-c2nnc(NC(=O)CS(=O)(=O)c3ccc(Cl)cc3)o2)c(OC)c1`, the normalized B-score (activity score, 25-100; higher = stronger inhibition) result is “inactive”.

As for `CS(=O)(=O)N(CC(=O)N1CCN(c2ccc(F)cc2)CC1)C1CCCCC1`, the normalized B-score (activity score, 25-100; higher = stronger inhibition) entry is “inactive”.

`O=C(c1ccc(CSc2ccccc2)cc1)N1CCCCCC1`: the normalized B-score (activity score, 25-100; higher = stronger inhibition) result was “inactive”.

Consider `O=C(Nc1cccc(S(=O)(=O)Nc2ccc(Cl)cc2)c1)c1ccc2c(c1)OCCO2`, for which the normalized B-score (activity score, 25-100; higher = stronger inhibition) was 25 (active).

`CCSc1nnc(-c2cc3c(s2)-c2ccccc2CC3)o1`: the normalized B-score (activity score, 25-100; higher = stronger inhibition) result is “inactive”.

Regarding `Cc1cc(F)ccc1N1CCC(N2CCN(C)C(CCO)C2)CC1` (centres undefined), the normalized B-score (activity score, 25-100; higher = stronger inhibition) result was “inactive”.

As to `Cc1ccc(C2(C(F)(F)F)N=C3Sc4cc(C)cc(C)c4N3C(=O)N2)cc1` (centres undefined), the normalized B-score (activity score, 25-100; higher = stronger inhibition) result was “inactive”.

Take `CSc1nsc(NC(=O)Nc2ccccc2)n1`: the normalized B-score (activity score, 25-100; higher = stronger inhibition) is 100 (active).

Turning to `COc1ccc(S(=O)(=O)N2CCCCCC2)cc1C(=O)N(C)Cc1cccc(OC)c1OC`, the normalized B-score (activity score, 25-100; higher = stronger inhibition) entry is “inactive”.

For the molecule `Cc1ccc(C)c(N2CCN(C(=O)CCc3nc4ccccc4[nH]3)CC2)c1`, the normalized B-score (activity score, 25-100; higher = stronger inhibition) result was “inactive”.

In the case of `COc1cc(Cl)c(C)cc1NC(=O)CSc1nnc(-c2cccnc2)n1Cc1ccco1`, the normalized B-score (activity score, 25-100; higher = stronger inhibition) result is “inactive”.

On to `Cc1oc2nc(SCC(=O)Nc3ccc(S(N)(=O)=O)cc3)nc(NC(=O)c3ccccc3)c2c1C`, for which the normalized B-score (activity score, 25-100; higher = stronger inhibition) result is “inactive”.

As to `COc1ccc(NC(=O)c2ccccc2[N+](=O)[O-])cc1OC`, the normalized B-score (activity score, 25-100; higher = stronger inhibition) entry is “inactive”.

With `C=CCn1c(SCC(=O)Nc2nc3ccccc3s2)nnc1-c1ccccc1O`, the normalized B-score (activity score, 25-100; higher = stronger inhibition) is 100 (active).

Consider `O=C(CC1SCCNC1=O)Nc1ccc(Cl)c(Cl)c1` (centres undefined), for which the normalized B-score (activity score, 25-100; higher = stronger inhibition) result was “inactive”.

Take `Cc1ccc(OCCCC(=O)Nc2ccc(S(=O)(=O)Nc3cc(C)nc(C)n3)cc2)cc1`: the normalized B-score (activity score, 25-100; higher = stronger inhibition) result is “inactive”.

Take `O=C1c2ccccc2C(Nc2ccc3c(c2)OCCO3)N1Cc1ccco1` (centres undefined): the normalized B-score (activity score, 25-100; higher = stronger inhibition) is 100 (active).

Take `COc1ccc(C(=O)Nc2cc(C)c(NC(=O)c3ccccc3OC)cn2)cc1`: the normalized B-score (activity score, 25-100; higher = stronger inhibition) entry was “inactive”.

On to `Cc1nc(C)c(-c2csc(NCCc3ccccc3)n2)s1`, for which the normalized B-score (activity score, 25-100; higher = stronger inhibition) is 100 (active).

For `Cc1ccc2c(c1)N(CC(=O)N1CCCC(C)C1)C(=O)CO2` (centres undefined), the normalized B-score (activity score, 25-100; higher = stronger inhibition) entry was “inactive”.

Consider `O=C(NCc1ccc(Cl)cc1)NCc1ccc(Cl)cc1`, for which the normalized B-score (activity score, 25-100; higher = stronger inhibition) result was “inactive”.

Consider `Cc1ccc(-n2[nH]c(C)c(/C=N/N3C(=O)c4cccc5cccc(c45)C3=O)c2=O)cc1`, for which the normalized B-score (activity score, 25-100; higher = stronger inhibition) is 100 (active).

On to `Cc1c(C)c2c(OCC(=O)NCCCO)cc3c(c2oc1=O)CCC(C)(C)O3`, for which the normalized B-score (activity score, 25-100; higher = stronger inhibition) result was “inactive”.

Regarding `CCCOc1ccc(-c2nc(N)n[nH]2)cc1`, the normalized B-score (activity score, 25-100; higher = stronger inhibition) result was “inactive”.

For the molecule `N=c1oc2ccccc2cc1C(=O)NCc1ccccc1`, the normalized B-score (activity score, 25-100; higher = stronger inhibition) entry is “inactive”.

For the molecule `Cc1ccccc1CN1CCNC(=O)C1CC(=O)NCCC1=CCCCC1` (centres undefined), the normalized B-score (activity score, 25-100; higher = stronger inhibition) result was “inactive”.

Take `O=C(C1CCCO1)N1CCN(S(=O)(=O)c2ccc(Br)cc2)CC1` (centres undefined): the normalized B-score (activity score, 25-100; higher = stronger inhibition) entry is “inactive”.

For `CCC(=O)Nc1ccc2nc(C)n(Cc3ccccc3Cl)c(=O)c2c1`, the normalized B-score (activity score, 25-100; higher = stronger inhibition) was 100 (active).

Consider `Cc1[nH]n(-c2cccc(Cl)c2)c(=O)c1/C=N/n1c(C)nc2ccccc2c1=O`, for which the normalized B-score (activity score, 25-100; higher = stronger inhibition) entry was “inactive”.

On to `CSc1cccc(NC(=S)N(C(C)C)C(C)c2ccccn2)c1` (centres undefined), for which the normalized B-score (activity score, 25-100; higher = stronger inhibition) was 25 (active).

In the case of `O=c1ccc2cc(S(=O)(=O)NCCCc3ccccc3)ccc2[nH]1`, the normalized B-score (activity score, 25-100; higher = stronger inhibition) result is “inactive”.

As to `CCN(CC)CC(=O)c1c[nH]c2ccc(OC)cc12`, the normalized B-score (activity score, 25-100; higher = stronger inhibition) entry was “inactive”.

Regarding `O=C(CNCCC1=CCCCC1)Nc1ccccc1N1CCCCCC1`, the normalized B-score (activity score, 25-100; higher = stronger inhibition) is 25 (active).

`Cc1[nH]n(-c2cccc(Cl)c2)c(=O)c1-c1ccc(Cl)cc1`: the normalized B-score (activity score, 25-100; higher = stronger inhibition) was 25 (active).

`Cc1cc(C)cc(NS(=O)(=O)c2ccc(F)cc2)c1`: the normalized B-score (activity score, 25-100; higher = stronger inhibition) entry is “inactive”.

Regarding `Cc1nc2c(ncn2-c2ccccc2)c(=O)n1NC(=O)CN1CCCC1`, the normalized B-score (activity score, 25-100; higher = stronger inhibition) result was “inactive”.

Take `Cc1cc(=O)oc2cc(OCC3CC(c4ccccc4Cl)=NO3)ccc12` (centres undefined): the normalized B-score (activity score, 25-100; higher = stronger inhibition) entry is “inactive”.

In the case of `Cc1c(C)c2c(OCC(=O)N[C@@H](C(=O)O)c3ccccc3)cc3c(c2oc1=O)CCC(C)(C)O3`, the normalized B-score (activity score, 25-100; higher = stronger inhibition) was 100 (active).

As to `CS(=O)(=O)N(CC(=O)N1CCN(c2cccc(Cl)c2)CC1)c1ccccc1`, the normalized B-score (activity score, 25-100; higher = stronger inhibition) entry was “inactive”.

For the molecule `CC(C)CCNC(=O)CC1C(=O)N(Cc2ccccc2)C(C)c2nc3ccccc3n21` (centres undefined), the normalized B-score (activity score, 25-100; higher = stronger inhibition) entry is “inactive”.

With `Cc1ccc(OCc2cc(C(=O)N(C)CCc3ccccc3)no2)cc1C`, the normalized B-score (activity score, 25-100; higher = stronger inhibition) entry was “inactive”.

On to `C=CCC(CC=C)(C(N)=O)c1ccccc1`, for which the normalized B-score (activity score, 25-100; higher = stronger inhibition) entry is “inactive”.

On to `CCN(C(=O)Cc1nc(N)n[nH]1)C1(C(=O)Nc2ccccc2)CCCCC1`, for which the normalized B-score (activity score, 25-100; higher = stronger inhibition) entry was “inactive”.

On to `CCCn1nnnc1NCc1ccc(OC)cc1`, for which the normalized B-score (activity score, 25-100; higher = stronger inhibition) result is “inactive”.

Consider `COc1ccccc1Oc1ccc(S(=O)(=O)Nc2cccnc2)cc1`, for which the normalized B-score (activity score, 25-100; higher = stronger inhibition) entry was “inactive”.

As for `c1ccc2c(c1)C(=NC1CCCCC1)NC2=NC1CCCCC1`, the normalized B-score (activity score, 25-100; higher = stronger inhibition) entry is “inactive”.

As for `CCOc1ccc(-c2noc(CCC(=O)NC3CCCC3)n2)cc1OC`, the normalized B-score (activity score, 25-100; higher = stronger inhibition) result was “inactive”.

On to `CCN(CC)S(=O)(=O)c1ccc(NC(=O)c2cnc(C)cn2)cc1`, for which the normalized B-score (activity score, 25-100; higher = stronger inhibition) result was “inactive”.

Regarding `COc1ccc(/C=C2\SC(=O)N(CCC(=O)NCCCn3ccnc3)C2=O)cc1`, the normalized B-score (activity score, 25-100; higher = stronger inhibition) result is “inactive”.
